# Reference: PubChem BioAssay (EPA / NIEHS)
# Values joined by “and” are separate entries in the source; they are usually repeats but may differ in a detail not shown here. Identical values can stand only once. A structure can be active in one record and inactive in another. Active and inactive are the calls of the source. The calls were made as follows: active = hit-call score of the fitted dose curve at least 0.9, where 1 is the maximum; inactive = score below 0.9.
# Assay: ATG_M_32_CIS: Attagene CIS-FACTORIAL HepG2 Assay for M32 Transcription Factor (Internal Marker) (AID 2282949);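 also: background control marker of the multiplexed CIS panel rather than a real target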
# Details: HepG2 Attagene cis-factorial M32 reporter, mRNA; actives raise or lower the signal
# Protocol: ATG_CIS is a cell-based, multiplexed-readout assay that uses HepG2, a human liver cell line, with measurements taken at 24 hours after chemical dosing in a 24-well plate.ATG_M_32_CIS is one of 52 assay component(s) measured or calculated from the ATG_CIS assay. It is designed to make measurements of mRNA induction, a form of inducible reporter, as detected with fluorescence intensity signals by Reverse transcription polymerase chain reaction (RT-PCR) and Capillary electrophoresis technology.Data from the assay component ATG_M_32_CIS was analyzed into 1 assay endpoint. This assay endpoint, ATG_M_32_CIS, was analyzed with bidirectional fitting relative to DMSO as the negative control and baseline of activity. Using a type of inducible reporter, measures of mRNA for gain or loss-of-signal activity can be used to understand the background control at the transcription factor-level as they relate to the gene . Furthermore, this assay endpoint can be referred to as a secondary readout, because this assay has produced multiple assay endpoints where this one serves a background control function. To generalize the intended target to other relatable targets, this assay endpoint is annotated to the background measurement intended target family, where the subfamily is internal marker.
# Human liver HepG2 cells are transiently transfected with multiple reporter transcription units (MRTUs) in 6-well plates using FuGene 6 reagent (Roche; 3 ml FuGene/1 mg DNA). The MRTU constructs are regulated by a cis-regulating element (promoter). […] A major difference between the CIS and TRANS system is that in CIS activities of endogenous TFs are measured, whereas the TRANS assay evaluates changes in activities of exogenous, chimeric NR-Gal4 proteins. […] At the end of 24 hour incubation, total RNA was isolated using TriZol reagent (Invitrogen). The isolated RNA is then reverse-transcribed using oligo(dT) primer and Mo-MLV reverse transcriptase (Invitrogen) with DNAse I (Ambion) treatment for 30 min. The one-tenth of the produced cDNA was amplified by PCR using Taq DNA polymerase (Invitrogen) and two reporter sequence-specific primers. The PCR products were fluorescently labeled by primer extension with 6-arboxyfluorescein (6-FAM) 5'-labeled reporter sequence-specific primer (2 min at 95 C, 20 s at 68 C and 10 min at 72 C) and these products were digested with 5U of HpaI (New England Biolabs) for 2h at 37 C. The fragments were purified using Qiaquick PCR columns (Qiagen), analyzed on an ABI 3130xL genetic analyzer (Applied Biosystems) with peak positions identified by using a set of X-rhodamine (ROX)-labeled MapMarker1000 molecular weight standards (BioVentures). The raw capillary electrophoresis data was processed using Attagraph software (Attagene).
SMILES,outcome,AC50
CCSC(=O)N(CC(C)C)CC(C)C,inactive,
Cc1nn(C)c(Oc2ccccc2)c1C=NOCc1ccc(C(=O)OC(C)(C)C)cc1,inactive,
O=C(O)c1ccccc1,inactive,
CCC(O)=C1C(=O)CC(C(=O)O)CC1=O (stereo not given),inactive,
C=CCOC(Cn1ccnc1)c1ccc(Cl)cc1Cl (stereo not given),inactive,
CC(C)(c1ccc(O)cc1)c1ccc(O)cc1,inactive,
O=C(c1ccc(O)cc1O)c1ccc(O)cc1O,inactive,
COC(=O)c1ccccc1S(=O)(=O)NC(=O)Nc1nc(OC(F)F)cc(OC(F)F)n1,inactive,
CCCCC(CC)COC(=O)c1ccccc1C(=O)O (stereo not given),inactive,
S=C(S)NCCNC(=S)S.[Mn+2].[S-]C([S-])=NCCN=C([S-])[S-].[Zn+2],inactive,
CC(C)(C)[C@@H](O)[C@@H](Cc1ccc(Cl)cc1)n1cncn1,inactive,
CC(=O)S[C@@H]1CC2=CC(=O)CC[C@]2(C)[C@H]2CC[C@@]3(C)[C@@H](CC[C@@]34CCC(=O)O4)[C@H]12,inactive,
CCCCOC(=O)C(C)Oc1ccc(Oc2ccc(C(F)(F)F)cn2)cc1 (stereo not given),inactive,
CCOC(=O)c1ccc(O)cc1,inactive,
CCOC(=O)C(C)Oc1ccc(Oc2cnc3cc(Cl)ccc3n2)cc1 (stereo not given),inactive,
COC(=O)c1cccc(C)c1S(=O)(=O)NC(=O)Nc1nc(OCC(F)(F)F)nc(N(C)C)n1,inactive,
CCCN(CCC)C(=O)SCC,inactive,
c1ccc(Nc2ccccc2)cc1,inactive,
CCCN(CCC)c1c([N+](=O)[O-])cc(C(F)(F)F)c(N)c1[N+](=O)[O-],inactive,
CCCOC(=O)c1ccc(C(=O)OCCC)nc1,inactive,

SMILES,outcome,AC50
CCN(Cc1c(F)cccc1Cl)c1c([N+](=O)[O-])cc(C(F)(F)F)cc1[N+](=O)[O-],inactive,
C#C[C@]1(O)CC[C@H]2[C@@H]3CCC4=CC(=O)CC[C@@H]4[C@H]3CC[C@@]21CC,inactive,
O=C(c1ccccc1)C1CCCCC1,inactive,
C[C@]12CC[C@@H]3c4ccc(O)cc4C[C@@H](CCCCCCCCCS(=O)CCCC(F)(F)C(F)(F)F)[C@H]3[C@@H]1CC[C@@H]2O (stereo not given in full),inactive,
CN(C)C(=O)Nc1ccc(Cl)c(Cl)c1,inactive,
CCCCOCCOCCOCc1cc2c(cc1CCC)OCO2,inactive,
CC(=O)[C@H]1CC[C@H]2[C@@H]3CCC4=CC(=O)CC[C@]4(C)[C@H]3CC[C@]12C,inactive,
COc1nc(C)nc(NC(=O)NS(=O)(=O)c2ccccc2OCCCl)n1,inactive,
Oc1ccc(C(c2ccc(O)cc2)C(Cl)(Cl)Cl)cc1,inactive,
COC(=O)c1c(Cl)nn(C)c1S(=O)(=O)NC(=O)Nc1nc(OC)cc(OC)n1,inactive,
CCC(C)OC(=O)N1CCCCC1CCO (stereo not given),inactive,
CCOC(=O)NCCOc1ccc(Oc2ccccc2)cc1,inactive,
CC(C)CCCCCCc1ccc(O)cc1,inactive,18 µM (active) and 17.2 µM (active)
CCOC(=O)[C@H](C)Oc1ccc(Oc2nc3ccc(Cl)cc3o2)cc1,inactive,
COCCO,inactive,
CCOC(=O)COc1cc(-n2ncc(C(F)(F)F)c(C)c2=O)c(F)cc1Cl,inactive,
OB(O)O,inactive,
CCCCOC(=O)[C@@H](C)Oc1ccc(Oc2ccc(C(F)(F)F)cn2)cc1,inactive,
COC(=O)c1ccc(I)cc1S(=O)(=O)NC(=O)Nc1nc(C)nc(OC)n1,inactive,
